Reference: PubChem BioAssay (Tox21)
Results filed as inconclusive are left out. Where a call stands in place of a potency, no number is given. The source made the active and inactive calls. Unless noted, calls come from the whole dose curve; as a rule, active = well fitted curve in the direction sought with a large enough effect in the repeat runs; inconclusive = weak or mixed curves; inactive = no such curve, though single readings can be large; an effect the other way counts as inactive or inconclusive.

Columns and labels:
[1] = qHTS assay to identify small molecule antagonists of the estrogen related receptor (ERR) signaling pathway from Tox21 library - cell viability counter screen (AID 1224834); note: nearly all actives have a fitted effect of over 30% in size
In short: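 Seeded ERR cells were rested 6 h at 37 C/5% CO2 before compounds, positive and negative controls or DMSO were added. Incubation continued for 17.5 h, and viability was then quantified by CellTiter-Fluor fluorescence.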

[2] = target: Luciferin 4-monooxygenase (Photinus pyralis) (UniProt P08659); test: qHTS assay to identify small molecule inhibitors of firefly luciferase (AID 1224835); note: nearly all actives have a fitted effect of over 25% in size; note: potency is the fitted concentration of half-maximal effect
Sequence of Luciferin 4-monooxygenase (Photinus pyralis) (P08659 whole entry, looked up): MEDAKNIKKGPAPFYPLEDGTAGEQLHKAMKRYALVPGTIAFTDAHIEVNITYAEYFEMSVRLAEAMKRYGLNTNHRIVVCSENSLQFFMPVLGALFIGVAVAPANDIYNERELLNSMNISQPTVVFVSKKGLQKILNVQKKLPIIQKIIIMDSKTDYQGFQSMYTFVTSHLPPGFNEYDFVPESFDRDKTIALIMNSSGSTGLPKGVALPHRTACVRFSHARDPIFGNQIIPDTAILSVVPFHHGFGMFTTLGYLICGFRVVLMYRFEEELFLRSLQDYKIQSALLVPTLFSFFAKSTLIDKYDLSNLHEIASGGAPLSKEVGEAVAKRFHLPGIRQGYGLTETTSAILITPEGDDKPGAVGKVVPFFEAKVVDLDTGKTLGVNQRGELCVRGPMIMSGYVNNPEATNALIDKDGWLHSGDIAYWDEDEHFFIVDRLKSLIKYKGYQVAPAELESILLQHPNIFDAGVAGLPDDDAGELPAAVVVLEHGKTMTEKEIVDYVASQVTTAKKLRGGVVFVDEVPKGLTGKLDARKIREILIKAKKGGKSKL
In short: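 Inhibition of purified Photinus luciferase is measured by luminescence. Substrate levels (D-luciferin, ATP) sit at their KM values. Each compound is tested in a concentration series.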

[3] = qHTS assay to identify small molecule antagonists of the constitutive androstane receptor (CAR) signaling pathway - cell viability counter screen (AID 1224837); note: series mostly up to about 92 µM; nearly all actives have a fitted effect of over 45% in size
In short: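 To flag cytotoxic false antagonists, HepG2 hCAR/CYP2B6-2.2kb cells were treated 23 hr with 15-concentration compound series and 50 nM CITCO at 37 C/5% CO2; CellTiter-Fluor fluorescence was the measured end point.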

[4] = qHTS assay to identify small molecule antagonists of the estrogen related receptor signaling pathway with the pleiotropic PPARgamma coactivator (PGC) from Tox21 10K library (AID 1224841; call rule not given here; note: series mostly up to about 92 µM; actives are mostly falling curves and most rising ones were filed inactive; nearly all actives have a fitted effect of over 50% in size)
In short: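 Test chemicals dissolved in DMSO were applied to pre-incubated (6 h) PGC/ERR cells at 2,000 cells/well for an 18 h, 37 C treatment; reporter luminescence was then read using One-Glo.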

[5] = qHTS assay to identify small molecule agonists of the estrogen related receptor signaling pathway with the pleiotropic PPARgamma coactivator (PGC) from Tox21 10K library (AID 1224842); note: nearly all actives have a fitted effect of over 15% in size; note: potency is the fitted concentration of half-maximal effect
In short: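 Luminescence from One-Glo (30 min, room temperature) measured after PGC/ERR cells had 18 h at 37 C with pinned compound (23 nL in DMSO). Cells had been seeded at 2,000 per well and pre-incubated 6 h.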

[6] = qHTS assay to identify small molecule agonists of the constitutive androstane receptor (CAR) signaling pathway - cell viability counter screen (AID 1224836); note: series mostly up to about 92 µM; nearly all actives have a fitted effect of over 45% in size
In short: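 Using CellTiter-Fluor, viability of HepG2 cells harbouring hCAR and CYP2B6-2.2kb was measured following 23 h incubation with a 15-concentration compound series plus PK11195 (0.75 uM final).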

[7] = target: Nuclear receptor subfamily 1 group I member 3 (Homo sapiens) (UniProt Q14994); test: qHTS assay to identify small molecule antagonists of the constitutive androstane receptor (CAR) signaling pathway (AID 1224838);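 note: HepG2 cells stably expressing hCAR with CYP2B6 luciferase reporter stimulated by CITCO; nearly all actives have a fitted effect of over 40% in size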
Sequence of Nuclear receptor subfamily 1 group I member 3 (Homo sapiens) (Q14994 whole entry, looked up): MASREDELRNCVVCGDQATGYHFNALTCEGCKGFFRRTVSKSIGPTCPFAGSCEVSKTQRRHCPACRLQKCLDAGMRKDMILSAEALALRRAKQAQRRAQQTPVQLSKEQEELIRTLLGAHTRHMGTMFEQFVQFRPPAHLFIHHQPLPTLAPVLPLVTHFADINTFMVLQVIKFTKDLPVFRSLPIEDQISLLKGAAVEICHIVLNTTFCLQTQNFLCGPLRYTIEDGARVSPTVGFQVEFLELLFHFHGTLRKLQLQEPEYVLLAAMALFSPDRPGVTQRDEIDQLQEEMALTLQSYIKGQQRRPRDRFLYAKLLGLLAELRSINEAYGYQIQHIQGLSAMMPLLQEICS
In short: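 Human hepatoma HepG2 cells expressing hCAR and a CYP2B6 promoter (2.2 kb) luciferase construct; compound titration (15 points) with 50 nM CITCO final, 24 h at 37 C/5% CO2; luminescence via ONE-Glo after 30 min at room temperature.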

[8] = target: Nuclear receptor subfamily 1 group I member 3 (Homo sapiens) (UniProt Q14994); test: qHTS assay to identify small molecule agonists of the constitutive androstane receptor (CAR) signaling pathway (AID 1224839);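 note: HepG2 cells stably carrying human CAR and a CYP2B6 luciferase reporter; series mostly up to about 92 µM; nearly all actives have a fitted effect of over 15% in size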
In short: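 Double-stable HepG2 cells (hCAR, CYP2B6-2.2kb) seeded 4 h before compound addition. Exposure 24 h with 0.75 uM PK11195 final. Luciferase detected by ONE-Glo.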

[9] = qHTS assay to identify small molecule antagonists of the estrogen related receptor signaling pathway with the pleiotropic PPARgamma coactivator (PGC) from Tox21 10K library - cell viability counter screen (AID 1224840; active = well fitted cell-killing curve with a large enough effect in the repeat runs, not every such curve was filed as active; note: nearly all actives have a fitted effect of over 40% in size)
In short: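 Seeded PGC/ERR cells (2,000/well, 6 h, 37 C/5% CO2) get compound by pin tool; 17.5 h incubation at 37 C; CellTiter-Fluor added, 30 min, fluorescence measured.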

C=C1CC[C@@]2(O)[C@H]3Cc4ccc(O)c5c4[C@@]2(CCN3CC2CC2)[C@H]1O5
Potency [1]: inactive
Potency [2]: inactive
Potency [3]: inactive
Potency [4]: inactive
Potency [5]: inactive

S=C=S
Potency [1]: inactive
Potency [6]: inactive
Potency [3]: inactive
Potency [7]: inactive
Potency [8]: inactive
Potency [9]: inactive
Potency [4]: inactive
Potency [5]: inactive

CCOC(=O)COc1ccc(Cl)cc1Cl
Potency [1]: inactive
Potency [2]: 35.6 µM (active)
Potency [3]: inactive
Potency [7]: inactive
Potency [9]: inactive

CC[C@H](O)C(C[C@H](C)N(C)C)(c1ccccc1)c1ccccc1
Potency [2]: inactive
Potency [6]: inactive
Potency [3]: inactive
Potency [7]: inactive
Potency [8]: inactive

Cc1ccc(-c2nc3ccc(C)cn3c2CC(=O)N(C)C)cc1
Potency [1]: inactive
Potency [3]: inactive
Potency [7]: inactive
Potency [9]: inactive
Potency [4]: inactive
Potency [5]: 10.6 µM (active)

CC1=C2[C@H]3OC(=O)[C@@H](C)[C@@H]3CC[C@@]2(C)C=CC1=O
Potency [1]: inactive
Potency [2]: inactive
Potency [7]: inactive
Potency [9]: inactive
Potency [4]: inactive
Potency [5]: inactive

CCC1(CC)C(=O)C=CNC1=O
Potency [1]: inactive
Potency [2]: inactive
Potency [3]: inactive
Potency [9]: inactive
Potency [4]: inactive
Potency [5]: inactive

O=C(Cl)C(Cl)Cl
Potency [1]: inactive
Potency [2]: inactive
Potency [7]: inactive
Potency [8]: inactive
Potency [9]: inactive

O=[N+]([O-])c1cccc(CCl)c1
Potency [1]: inactive
Potency [6]: inactive
Potency [3]: inactive
Potency [7]: inactive
Potency [9]: inactive

OP(O)c1ccccc1
Potency [1]: inactive
Potency [2]: inactive
Potency [7]: inactive
Potency [8]: inactive
Potency [9]: inactive
Potency [4]: inactive
Potency [5]: inactive

Clc1nc(Cl)nc(Nc2ccccc2Cl)n1
Potency [1]: inactive
Potency [6]: inactive
Potency [7]: inactive
Potency [8]: inactive
Potency [9]: inactive
Potency [4]: inactive
Potency [5]: inactive

O=P(O)(O)CN(CP(=O)(O)O)CP(=O)(O)O
Potency [1]: inactive
Potency [2]: inactive
Potency [9]: inactive

CCC(CC)(CNC(=O)CCCO)c1cccc(OC)c1
Potency [1]: inactive
Potency [2]: inactive
Potency [3]: inactive
Potency [7]: inactive
Potency [8]: inactive
Potency [4]: inactive
Potency [5]: inactive

CCN(CC)C1CCCCC1
Potency [1]: inactive
Potency [2]: inactive
Potency [3]: inactive
Potency [7]: inactive
Potency [8]: inactive
Potency [9]: inactive
Potency [4]: inactive
Potency [5]: inactive

ClCC1CO1 (stereo not drawn)
Potency [1]: inactive
Potency [2]: inactive
Potency [3]: inactive
Potency [7]: inactive
Potency [8]: inactive
Potency [4]: inactive
Potency [5]: inactive

BrCc1ccc(Br)cc1
Potency [2]: inactive
Potency [6]: inactive
Potency [3]: inactive
Potency [7]: inactive
Potency [8]: inactive
Potency [9]: inactive

CS(=O)(=O)c1ccc(C(=O)C2C(=O)CCCC2=O)c(Cl)c1COCC(F)(F)F
Potency [1]: inactive
Potency [2]: inactive
Potency [3]: inactive
Potency [7]: inactive
Potency [8]: inactive
Potency [9]: inactive
Potency [4]: inactive
Potency [5]: inactive

C1CN2CCC1CC2
Potency [2]: inactive
Potency [6]: inactive
Potency [3]: inactive
Potency [7]: inactive
Potency [8]: inactive
Potency [9]: inactive

O=C(O)C(F)(F)C(F)(F)C(F)(F)C(F)(F)C(F)(F)C(F)(F)F
Potency [1]: inactive
Potency [6]: inactive
Potency [3]: inactive
Potency [7]: inactive
Potency [8]: inactive
Potency [9]: inactive

c1cncc([C@@H]2CCCCN2)c1
Potency [2]: inactive
Potency [6]: inactive
Potency [3]: inactive
Potency [7]: inactive
Potency [8]: inactive
Potency [9]: inactive

C=C(Cl)CSC(=S)N(CC)CC
Potency [2]: inactive
Potency [6]: inactive
Potency [3]: inactive
Potency [7]: inactive

O=C(Cl)/C=C/C(=O)Cl
Potency [1]: inactive
Potency [3]: inactive
Potency [9]: inactive
Potency [5]: inactive

CCN[C@H](C)Cc1cccc(C(F)(F)F)c1
Potency [2]: inactive
Potency [6]: inactive
Potency [3]: inactive
Potency [7]: inactive
Potency [8]: inactive
Potency [9]: inactive

CCN[C@@H](C)Cc1ccccc1
Potency [1]: inactive
Potency [2]: inactive
Potency [3]: inactive
Potency [9]: inactive
Potency [4]: inactive
Potency [5]: inactive

C=CCc1cc(OC)c2c(c1)OCO2
Potency [2]: inactive
Potency [6]: inactive
Potency [3]: inactive
Potency [7]: inactive
Potency [8]: inactive
Potency [9]: inactive

CC(Cc1ccccc1)NCCn1cnc2c1c(=O)n(C)c(=O)n2C (stereo not drawn)
Potency [2]: inactive
Potency [6]: inactive
Potency [9]: inactive
Potency [4]: inactive
Potency [5]: inactive

CCCC(C)(COC(N)=O)COC(N)=O
Potency [2]: inactive
Potency [6]: inactive
Potency [3]: inactive
Potency [7]: inactive
Potency [8]: inactive
Potency [9]: inactive
Potency [4]: inactive
Potency [5]: inactive

CC(C)c1ccc(O)cc1
Potency [2]: inactive
Potency [6]: inactive
Potency [3]: inactive
Potency [7]: inactive
Potency [8]: inactive
Potency [9]: inactive
Potency [4]: inactive
Potency [5]: inactive

NC1(c2ccccc2)CCCCC1
Potency [2]: inactive
Potency [8]: inactive
Potency [9]: inactive

CCC1(c2ccccc2)C(=O)N(COC)C(=O)N(COC)C1=O
Potency [2]: inactive
Potency [6]: inactive
Potency [3]: inactive
Potency [7]: inactive
Potency [9]: inactive
Potency [4]: inactive
Potency [5]: inactive

O=S1(=O)OCCO1
Potency [2]: inactive
Potency [6]: inactive
Potency [7]: inactive
Potency [8]: inactive
Potency [9]: inactive
Potency [4]: inactive
Potency [5]: inactive

CCCC[N+](=O)[O-]
Potency [2]: inactive
Potency [3]: inactive
Potency [7]: inactive
Potency [8]: inactive
Potency [9]: inactive
Potency [4]: inactive
Potency [5]: inactive
